This is an account of results in PubChem BioAssay (NCI).

This is part of a sample that, as a whole, favours compounds with a hit. Of some 83,000 tested, about 20% had one in any assay.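 Cell lines were cultured in 96-well plates, exposed to a single compound concentration, and assessed for percent growth 48 hours later.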 A number with no mark means an inactive call. Activity calls are given as the source filed them. The calls were made as follows: active = growth percent below 10; inactive = the rest.

Common to all, as to test: NCI-60 one-dose screen, 48 h (100 = growth as untreated, 0 = no growth, -100 = all killed)
Holding throughout (conditions): 10 µM unless noted

In test [1] the test system is HCT-15 colon.
Test [2] concerns HT29 colon.
In test [3] the test system is SNB-75 CNS.
Test [4] deals with SNB-19 CNS.
For test [5], the system named is U251 CNS.
Test [6] relates to PC-3 prostate.
Test [7] deals with SK-MEL-5 melanoma.
Test [8] has as its system UACC-62 melanoma.
The test system of test [9] is LOX IMVI melanoma.
Test [10] has as its system SK-MEL-28 melanoma.

Regarding `O=C1c2cccc3c([N+](=O)[O-])ccc(c23)C(=O)N1CCCCl`, the growth in [1] is -82.6% [100 µM] (active); in [2] it was -63.2% [100 µM] (active); in test [3], -98.6% [100 µM] (active); in test [4] it was -97.8% [100 µM] (active); in test [5], -97.4% [100 µM] (active); in [6], -90.8% [100 µM] (active). The growth in test [7] is -95.6% [100 µM] (active); in [8] it was -96.3% [100 µM] (active); in [9], -85.5% [100 µM] (active); in [10], -97.3% [100 µM] (active).
With `Nc1ccc2c(c1)Cc1cc(Cl)c(Cl)cc1-2`, the growth in [1] was 51.5%; in test [2], 93.1%; in test [3], 84%; in test [4], 46.2%; in [5] it was 34.6%; in [6], 68.5%. Moreover, the growth in test [7] was 43.4%; in [8], 63.4%; in test [9], 76.1%; in test [10] it was 78.6%.
As for `COc1cnc2c(c1)C(=O)c1c-2n(CCCn2ccnc2)c(=O)c2cc(F)ccc12`, the growth in test [1] was -28.4% (active); in [2] it was -16.2% (active); in test [3], 4.31% (active); in [4], 16.6%; in test [5], -27.1% (active); in test [6] it was -4.35% (active). In addition, the growth in test [7] was -96.2% (active); in test [8] it was -55% (active); in test [9], -68.9% (active); in [10], -62.5% (active).
Turning to `O=C1NC(=S)S/C1=C\c1cc(Br)ccc1O`, the growth in test [1] is 97.8%; in test [2], 119%; in [3], 97.8%; in [4], 107%; in test [5], 99.9%; in [6], 104%. For the same compound, the growth in [7] was 92.6%; in test [8] it was 84.8%; in test [9], 100%; in test [10], 111%.
Turning to `C[N+]1(C)C2CC[C@@H]1CC(OC(=O)C(O)c1ccccc1)C2` (stereo partly drawn), the growth in test [1] was 105%; in test [2], 103%; in test [3], 99%; in [4], 110%; in [5], 98.5%; in test [6] it was 99.5%. Also, the growth is 102% in [7], 102% in [8], 102% in [9] and 113% in test [10].
For the compound `O=C(CC(C(=O)c1ccccc1)N1CCN(Cc2ccccc2)CC1)c1ccccc1` (stereo not drawn), the growth is 57% in [1]; 54.7% in test [2]; 91.7% in test [3]; 99.4% in test [4]; 74.9% in test [5]; 93.8% in [6]. Also, the growth is 103% in test [7], 101% in [8], 73.4% in [9] and 112% in test [10].
Consider `Cc1cc(C)nc(NS(=O)(=O)c2ccc(Nc3nc4nc(SCc5ccccc5)nc(-c5ccc(O)cc5)c4c(=O)[nH]3)cc2)n1`, for which the growth in test [1] was 109%; in test [2] it was 123%; in test [3], 88.3%; in test [4], 74.9%; in test [5] it was 94.6%; in test [6], 67.7%. Further, the growth in test [7] was 99.5%; in [8], 83.5%; in test [9], 101%; in [10], 86.3%.
As for `COc1cccc2c1C(=O)c1c(O)c3c(c(O)c1C2=O)C[C@@](O)(C(C)=O)C[C@@H]3O[C@H]1C[C@H](N)[C@H](O)[C@H](C)O1`, the growth was 7.88% (active) in test [1]; -13.5% (active) in [2]; -91.4% (active) in test [3]; 2.11% (active) in test [4]; 0.281% (active) in test [5]; -26.3% (active) in [6]. In addition, the growth was -100% (active) in [7], -65.8% (active) in test [8], -35% (active) in test [9] and -44.5% (active) in [10].
With `CCN(Cc1cccc(S(=O)(=O)[O-])c1)c1ccc(C(=C2C=CC(=[N+](CC)Cc3cccc(S(=O)(=O)O)c3)C=C2)c2ccccc2S(=O)(=O)O)cc1`, the growth in test [1] was 103%; in test [2] it was 103%; in test [3], 87.9%; in test [4], 106%; in [5], 99.2%; in [6], 93.7%. In addition, the growth in test [7] was 97.4%; in test [8], 101%; in test [9], 96%; in [10] it was 109%.
As to `N[C@H](CS)C(=O)O`, the growth in test [1] is 96.6%; in [2] it was 95.9%; in test [3], 84.2%; in test [4], 96.1%; in [5], 105%; in test [6], 94.1%. In addition, the growth in [7] is 105%; in test [8], 99.9%; in test [9], 100%; in [10] it was 125%.
On to `C=CCN(/C=C/CN(CC=C)CC=C)CC=C`, for which the growth was 100% in test [1]; 100% in test [2]; 85.8% in [3]; 97.8% in test [4]; 97.3% in [5]; 89.4% in test [6]. For the same compound, the growth in [7] was 109%; in test [8], 101%; in test [9], 103%; in test [10], 98.5%.
For `O=[N+]([O-])c1ccc(N=Nc2c(Cl)cc(O)cc2Cl)cc1`, the growth in [1] is -25.7% (active); in test [2] it was 8.53% (active); in test [3] it was -10.4% (active); in [4], 20.1%; in test [5], 10%; in test [6], 8.4% (active). Besides, the growth was -58.7% (active) in test [7], -44.1% (active) in test [8], -12.7% (active) in test [9] and 5.72% (active) in test [10].
As to `O=C(N/N=C/c1cccc(O)c1)c1ccc(C(F)(F)F)nc1Nc1cccc(C(F)(F)F)c1`, the growth in test [1] was 11.5%; in test [2] it was 7.96% (active); in test [3], -5.22% (active); in [4] it was 26.2%; in test [5], 2.76% (active); in [6], -8.91% (active). Besides, the growth in test [7] was 8.39% (active); in test [8], 0.893% (active); in [9], -18.2% (active); in test [10], 24.7%.
Turning to `O=C(/C=C/c1c(-c2ccccc2)[nH]c2ccccc12)S(=O)(=O)c1ccccc1`, the growth in [1] is 38.1%; in [2] it was 34%; in test [3], 84.5%; in test [4], 82.4%; in test [5], 76.5%; in test [6], 36.5%. Besides, the growth is 37.4% in [7], 39.1% in test [8], 56.5% in test [9] and 72.5% in [10].
As for `NC(=NCCCCCCN=C(N)/N=C(\N)Nc1ccc(Cl)cc1)/N=C(\N)Nc1ccc(Cl)cc1`, the growth in [1] was 17.2%; in test [2] it was 7.91% (active); in test [3], -7.16% (active); in test [4], 13.7%; in [5] it was -5.76% (active); in test [6], 20.7%. Also, the growth in test [7] was -95.7% (active); in [8], 8.7% (active); in test [9] it was 23.4%; in test [10], 32.8%.
For `CCCCc1n(Cc2ccc3ccccc3c2)cc[n+]1Cc1ccc2ccccc2c1`, the growth in [1] is 49.5%; in test [2], -34.4% (active); in test [3] it was -18% (active); in test [4], -22.9% (active); in test [5], -46.5% (active); in [6] it was -29.7% (active). In addition, the growth is -97.8% (active) in test [7], -85.9% (active) in test [8], -88.2% (active) in [9] and -55% (active) in test [10].
Consider `COc1ccc2c(c1)CC[C@@H]1[C@@H]2CC[C@]2(C)[C@@H](O)C(=O)C[C@@H]12`, for which the growth in test [1] is 114%; in test [2] it was 105%; in [3], 97.2%; in test [4], 102%; in [5], 102%; in [6] it was 95.1%. In addition, the growth in [7] was 107%; in test [8] it was 94.5%; in test [9], 94%; in test [10], 113%.
With `O=C(/C=C/c1cccc(Nc2ccnc3cc(Cl)ccc23)c1)c1ccc(Cl)cc1`, the growth in test [1] is 54.8%; in test [2], 21.8%; in test [3], 67.6%; in test [4], 63.2%; in test [5], 49.9%; in test [6] it was 62.9%. Further, the growth in [7] is 39.6%; in [8] it was 50.2%; in test [9] it was 11.2%; in test [10], 71%.
Consider `[N-]=[N+]=NCc1ncc(-c2ccc(C(F)(F)F)cc2)c(NC2CCCCCC2)n1`, for which the growth in [1] was 80.2% [50 µM]; in test [2], 69.8% [50 µM]; in [3], 65.8% [50 µM]; in test [4], 85.2% [50 µM]; in [5] it was 73% [50 µM]; in [6], 35.6% [50 µM]. Also, the growth was 84.2% [50 µM] in test [7], 79.2% [50 µM] in [8], 82.2% [50 µM] in test [9] and 98.1% [50 µM] in [10].
With `O=C1OC(Oc2ccccc2)(c2ccccc2)c2ccccc21` (stereo not drawn), the growth in test [1] was 99.7%; in test [2], 102%; in test [3] it was 97.2%; in test [4], 115%; in test [5] it was 91.4%; in [6] it was 91.2%. Moreover, the growth was 112% in test [7], 100% in [8], 89.2% in test [9] and 127% in [10].
With `CCOC(=O)CNC(=O)C1(NC(=O)CNC(=O)OCc2ccccc2)CCCC1`, the growth in test [1] is 102%; in test [2], 105%; in test [3], 83.9%; in test [4], 102%; in test [5] it was 106%; in test [6] it was 98.7%. Further, the growth was 97% in [8], 95.4% in test [9] and 107% in test [10].
For `CC(C)C[C@H](NC(=O)/C=C/Cn1ccc2ccccc2c1=O)B(O)O`, the growth is 67.5% in [1]; 8.43% (active) in [2]; 50.2% in test [3]; 56.2% in test [4]; 55.8% in [5]; 79.1% in test [6]. Moreover, the growth in [7] is 23.5%; in [8], 17%; in test [10], 50.8%.
